For 71 compounds, Inhibition results are on record in ChEMBL document CHEMBL4513146, “CO-ADD screening of Karazin Kharkiv National University (Ukraine) compounds”.

One assay deals with Staphylococcus aureus. The settings on record: Concentration 32 ug.mL-1;; ASSAY_TEST Inhibition of Bacterial Growth; detection method Absorption (OD600); MEDIA CAMHB; plate type 384well; NBS; CORNING #3640; time 18 hr.
Another assay concerns Escherichia coli. The conditions noted are these: Concentration 32 ug.mL-1;; ASSAY_TEST Inhibition of Bacterial Growth; detection method Absorption (OD600); MEDIA CAMHB; plate type 384well; NBS; CORNING #3640; time 18 hr.

Results with a measured potency or affinity are listed apart.

As for `Cc1ccc(Oc2nc3ccccc3n3c(=O)n(CC(=O)Nc4ccc5c(c4)OCO5)nc23)cc1`, the Inhibition with Staphylococcus aureus is 1.4%; in the assay on Escherichia coli it was -7.69%.
For `CCc1nnc2c(=O)n(CC(=O)Nc3ccc4c(c3)OCCO4)c3ccccc3n12` the same measures were 2.09% and -4.51%.
For `O=C(Cn1nc2c(N3CCOCC3)nc3ccccc3n2c1=O)Nc1ccccc1Br` the same measures were 3.23% and -2.52%.
For `Cc1cccc(N(C)C(=O)Cn2nc3cc(C)nc(Nc4ccc(C)c(F)c4)n3c2=O)c1` the same measures were -15.22% and 0.9%.
With `Cc1cc2nn(CC(=O)Nc3ccc(F)cc3Cl)c(=O)n2c(Nc2ccccc2C)n1`, the Inhibition is -3.09% in the assay with Staphylococcus aureus and -11.67% with Escherichia coli.
The matching figures for `CCc1nnc2ccc(S(=O)(=O)N(Cc3ccc(OC)cc3)c3ccc(F)cc3)cn12`: 4.6% and -5.2%.
`Cc1ccc(Oc2nccn3c(=O)n(CC(=O)Nc4ccc(Cl)cc4F)nc23)cc1`: the Inhibition was 5.22% with Staphylococcus aureus and -5.2% with Escherichia coli.
For `COc1cc(NC(=O)C(C)Sc2nnc3c(=O)n(-c4cccc(OC)c4)ccn23)cc(OC)c1` (configuration not stated) the same measures were -2.41% and -14.15%.
Consider `COc1cccc(NC(=O)Cn2nc3c4cc(-c5ccc(Cl)cc5)nn4ccn3c2=O)c1`, for which the Inhibition in the assay on Staphylococcus aureus stood at 4.83%; in the assay on Escherichia coli, 3.44%.
The matching figures for `Cc1cccc(NC(=O)CSc2nnc3ccc(C(=O)Nc4cccc(F)c4)cn23)c1`: 8.5% and -1.74%.
For `COc1ccccc1Cn1c(=O)c2sccc2n2c(=O)n(Cc3ccc(Br)cc3)nc12` the same measures were 5.17% and 2.24%.
Consider `Cc1cccc(CN(c2cccc(Cl)c2)S(=O)(=O)c2cccn3c(C)nnc23)c1`, for which the figures for the Inhibition in the assay with Staphylococcus aureus and in the assay on Escherichia coli were 9.05% and -5.75%, respectively.
For `Cc1ccc(-c2ccc3nn(Cc4nc(-c5ccc(Cl)cc5)no4)c(=O)n3n2)cc1` the same measures were 5.13% and 0.55%.
For `C=Cc1ccc(Cn2nc3c(=O)n(-c4ccc(C)c(C)c4)ccn3c2=O)cc1` the same measures were 0.4% and 3.59%.
The matching figures for `Cc1nnc2c(=O)n(CC(=O)Nc3ccccc3Cl)c3ccccc3n12`: 10.77% and -2.02%.
`Cc1ccc(Sc2ccc3nn(CC(=O)Nc4ccc(Br)c(C)c4)c(=O)n3n2)cc1`: the Inhibition was 8.43% in the assay on Staphylococcus aureus and -6% in the assay with Escherichia coli.
For `O=C(CSc1nnc2c3cc(-c4ccc(F)cc4)nn3ccn12)NCCc1ccccc1` the same measures were 4.82% and -7.39%.
The matching figures for `Cc1ccc(-c2ccc3nn(Cc4nc(-c5ccc(OC(F)(F)F)cc5)no4)c(=O)n3n2)cc1`: 8.38% and -3.94%.
The matching figures for `Cc1nnc2c(S(=O)(=O)N(Cc3ccccc3F)c3ccc(C(C)C)cc3)cccn12`: 11.33% and -2.7%.
In the case of `CC(C)c1ccc(NC(=O)CSc2nnc3c(=O)n(-c4ccccc4)ccn23)cc1`, the Inhibition is 3.45% with Staphylococcus aureus and -7.12% in the assay on Escherichia coli.
For `N#Cc1ccccc1NC(=O)Cn1nc2c(Oc3ccccc3)nccn2c1=O` the same measures were 8.21% and 1.56%.
The matching figures for `CC(C)c1nnc2c(=O)n(CC(=O)Nc3cccc(Br)c3)c3ccccc3n12`: 13.16% and -0.75%.
For `N#Cc1cccc(NC(=O)CSc2nnc3c4cc(-c5ccc(F)cc5)nn4ccn23)c1` the same measures were 11.69% and -2.69%.
Turning to `COC(=O)c1ccc(NC(=O)Cn2nc3ccc(SCc4ccc(Cl)cc4)nn3c2=O)cc1`, the Inhibition was 18.39% with Staphylococcus aureus and 1.59% in the assay on Escherichia coli.
For `CCc1ccc(NC(=O)Cn2c(=O)c3nnc(C(C)C)n3c3ccccc32)cc1` the same measures were 6.08% and 6.05%.
On to `Cc1oc(-c2ccc(OC(C)C)cc2)nc1CSc1nc2ccccc2n2c(C(C)C)nnc12`, for which the Inhibition is on record as -4.43% in the assay on Staphylococcus aureus and -16.17% with Escherichia coli.
`Cc1ccc(-n2ccn3c(=O)n(Cc4ccccc4)nc3c2=O)cc1C`: the Inhibition with Staphylococcus aureus is listed as 5.93%; in the assay with Escherichia coli it was -8.73%.
For `Cc1cc2nn(CC(=O)Nc3ccccc3F)c(=O)n2c(Nc2ccc(C)c(F)c2)n1` the same measures were -7.63% and -14.62%.
`CCC(Sc1nnc2c(=O)n(-c3ccc(C)c(C)c3)ccn12)C(=O)Nc1ccccc1C` (configuration not stated): the Inhibition is given as 13.17% with Staphylococcus aureus and -4.12% with Escherichia coli.
The matching figures for `COc1cccc(-n2ccn3c(SCC(=O)NC(C)C)nnc3c2=O)c1`: 11% and -7.26%.
For `O=C(Cn1nc2c3c4c(sc3ncn2c1=O)CCCC4)Nc1ccc2c(c1)OCO2` the same measures were -0.05% and -3.47%.
For `CCCCOc1ccc(-c2cc3c4nnc(SCC(=O)Nc5ccc(Cl)cc5)n4ccn3n2)cc1` the same measures were 6.59% and -0.55%.
As to `C=Cc1ccc(Cn2nc3c(=O)n(-c4cccc(Cl)c4C)ccn3c2=O)cc1`, the values for the Inhibition with Staphylococcus aureus and with Escherichia coli were -2.71% and -4.95%, respectively.
For `CC(=O)c1ccc(NC(=O)Cn2nc3ccc(-c4ccc(C)c(C)c4)nn3c2=O)cc1` the same measures were 9.12% and -4.24%.
The matching figures for `Cc1ccc(-c2ccc3nn(CC(=O)Nc4ccccc4)c(=O)n3n2)cc1C`: 3.99% and -8.76%.
For `CC(C)c1nnc2c(=O)n(CC(=O)Nc3ccc(C#N)cc3)c3ccccc3n12` the same measures were -0.41% and -7.65%.
On to `O=C(Cn1nc2c(N3CCOCC3)nccn2c1=O)NCc1cccs1`, for which the Inhibition in the assay with Staphylococcus aureus was 22.65%; in the assay on Escherichia coli, 1.24%.
For `Cc1nnc2c(S(=O)(=O)N(Cc3ccccc3)c3ccc(C(C)C)cc3)cccn12` the same measures were 6.07% and -2.4%.
For `O=C(NCc1ccccc1)c1ccc2nn(CC(=O)N3CCN(c4ccccc4)CC3)c(=O)n2c1` the same measures were 4.31% and -4.36%.
For `N#CCn1nc2n(Cc3ccc(F)cc3)c(=O)c3ccccc3n2c1=O` the same measures were 1.37% and -10.2%.
As to `COc1ccc(-c2cc3c4nnc(SCC(=O)NCc5cccc(OC)c5OC)n4ccn3n2)cc1`, the Inhibition in the assay on Staphylococcus aureus was 4.12%; in the assay with Escherichia coli, -5.71%.
For `Cc1nnc2ccc(S(=O)(=O)N(Cc3cccc(F)c3)c3ccc(F)cc3)cn12` the same measures were -0.57% and -11.39%.
The matching figures for `O=c1n(Cc2ccc3c(c2)OCO3)nc2c(S(=O)(=O)N3CCCCC3)cccn12`: 10.75% and 1.46%.
For `Cc1ccc(NC(=O)Cn2nc3cc(C)nc(Nc4ccc(F)cc4)n3c2=O)cc1`, the Inhibition in the assay with Staphylococcus aureus is 6.17%; in the assay with Escherichia coli it was -2.28%.
For `CCc1nnc2ccc(S(=O)(=O)N(Cc3ccccc3)c3ccccc3)cn12` the same measures were 5.6% and -2.89%.
For `Cc1ccc(Oc2nccn3c(=O)n(CC(=O)Nc4ccc5c(c4)OCO5)nc23)cc1` the same measures were 6.26% and -6.61%.
The matching figures for `COc1ccc(-c2cc3c4nnc(CCC(=O)NCc5ccc(OC)cc5OC)n4ccn3n2)cc1`: 16.19% and 5.82%.
`CCc1ccc(N(Cc2ccc(C)cc2)S(=O)(=O)c2cccn3c(C)nnc23)cc1`: the Inhibition with Staphylococcus aureus is reported as 16.56%; with Escherichia coli it was 0.51%.
For `COc1ccccc1NC(=O)Cn1nc2c(Oc3ccc(Cl)cc3)nccn2c1=O` the same measures were 6.15% and -7.74%.
For `CCCc1nnc2c(=O)n(CC(=O)Nc3ccc(C#N)cc3)c3ccccc3n12` the same measures were 8.01% and -1.86%.
For `Cc1nnc2c(=S)[nH]c3ccccc3n12` the same measures were 19.6% and 10.5%.
For `CC(C)c1nnc2c(SCC(=O)Nc3ccc(Br)cc3F)nc3ccccc3n12`, the Inhibition is on record as 6.04% in the assay on Staphylococcus aureus and -1.36% in the assay on Escherichia coli.
For `COc1cc(OC)c(NC(=O)Cn2nc3c(Oc4ccccc4)nccn3c2=O)cc1Cl` the same measures were -15.01% and -15.59%.
The matching figures for `CCOC(=O)c1ccc(NC(=O)Cn2nc3c(Oc4ccccc4)nccn3c2=O)cc1`: -0.24% and -4.26%.
The matching figures for `Cc1ccc(-c2cc3c4nnc(CCC(=O)NCCCc5ccccc5)n4ccn3n2)cc1C`: 6.48% and 1.28%.
For `COc1ccc(-c2cc3c4nnc(SCC(=O)NCc5ccc(C)cc5)n4ccn3n2)cc1`, the Inhibition in the assay on Staphylococcus aureus is on record as -10.11%; in the assay with Escherichia coli it was 0.51%.
For `CC(C)c1nnc2c(=O)n(CC(=O)Nc3ccc(Cl)c(Cl)c3)c3ccccc3n12` the same measures were 8.95% and 5.48%.
For `Cc1c(Cl)cccc1-n1ccn2c(=O)n(Cc3ccc(Cl)cc3)nc2c1=O` the same measures were 9.17% and -7.56%.
For `Cc1ccc(-c2cc3c4nn(CC(=O)NCc5ccccc5Cl)c(=O)n4ccn3n2)cc1C` the same measures were 0.72% and 0.46%.
In the case of `COc1ccc(NC(=O)CSc2nnc3c(=O)n(-c4cccc(F)c4)ccn23)cc1OC`, the Inhibition was 3.1% with Staphylococcus aureus and -11.05% with Escherichia coli.
The matching figures for `COc1ccc(NC(=O)Cn2nc3c(N4CCCC4)nccn3c2=O)cc1`: 5.17% and 5.65%.
The matching figures for `Cc1ccc(NC(=O)CSc2nc3ccccc3n3cnnc23)c(C)c1`: -8.66% and -6.3%.
For the compound `COc1ccc(Cl)cc1NC(=O)Cn1nc2c3cc(-c4ccc(C)cc4)nn3ccn2c1=O`, the Inhibition in the assay on Staphylococcus aureus is on record as 13.21%; in the assay with Escherichia coli, 3.02%.
For `Cc1ccc(-c2ccc3nnc(CCC(=O)NCc4ccc(C(F)(F)F)cc4)n3n2)cc1C` the same measures were 17.72% and 1.8%.
The matching figures for `COc1ccc(OC)c(NC(=O)Cn2nc3ccc(SCc4ccc(Cl)cc4)nn3c2=O)c1`: -2.6% and -8.88%.
Regarding `O=c1c2sccc2n2c(=O)n(Cc3cccc(C(F)(F)F)c3)nc2n1Cc1cccs1`, the Inhibition with Staphylococcus aureus is 22.09%; in the assay with Escherichia coli, 2.86%.
The matching figures for `COc1cc(OC)c(NC(=O)Cn2nc3ccc(Sc4ccc(C)cc4)nn3c2=O)cc1Cl`: -4.96% and -10.5%.
`COc1ccc(C(C)NC(=O)CCc2nnc3ccc(-c4ccc(C)cc4)nn23)cc1OC` (configuration not stated): the Inhibition in the assay with Staphylococcus aureus was found to be 4.62%; with Escherichia coli, 2.29%.
Consider `Cc1ccc(C)c(Cn2nc3c(=O)n(-c4cccc(Cl)c4C)ccn3c2=O)c1`, for which the Inhibition is on record as -0.35% in the assay on Staphylococcus aureus and -10.27% in the assay on Escherichia coli.
Take `COc1ccccc1-n1ccn2c(SCc3ccc(Cl)cc3)nnc2c1=O`: the Inhibition is recorded as 7.4% with Staphylococcus aureus and -9% with Escherichia coli.
The matching figures for `CCc1ccc(NC(=O)Cn2nc3cc(C)nc(Nc4ccc(F)c(C)c4)n3c2=O)cc1`: 4.65% and -6.45%.

A word on the Inhibition: it is the drop in the measured response relative to a control, in per cent.
